Sensor-assay potency score (higher = more potent) data for 40 sequences are collected here from the OligoGym collection.
Further: reference of the scale not given here.

The target of one experiment is LYPD3. As to the kind of experiment: pooled miR-30 sensor sort-seq; sequence = guide strand. The following applies: shRNA.
In turn, TCATCCTGGACACAGCCCCGGA yielded a sensor-assay potency score (higher = more potent) of -1.53.
Take TTGCCGTCGAAGCAGCCCTTGT: the sensor-assay potency score (higher = more potent) is -1.63.
TCTGCTTTCTGCACGCAGCTGT registered a sensor-assay potency score (higher = more potent) of 0.703.
Take TCTTGTTCGGGGAGCATCCGTC: the sensor-assay potency score (higher = more potent) was -0.769.
For TAGAAGTGGTGACAGATGTGGT, the sensor-assay potency score (higher = more potent) was -0.342.
Same read-out and setting: in the case of TTGAGCTTGGCGTTGCAGCGAT it was -0.598.
On the same count and under the same terms, in the case of TTGTAGACATGATCGCTGGCGT it was -0.346; in that of TCATCTGCTTTCTGCACGCAGC, -1.43; in that of TTCACTGTCTTCATCTTGTTCG, 0.494.

A further experiment addresses LYZL6. Described as above. The following applies: shRNA.
CAGATCTTGACAGTCTACGTGG had a sensor-assay potency score (higher = more potent) of -1.04.
TCAGCAGATCTTGACAGTCTAC displayed a sensor-assay potency score (higher = more potent) of -0.859.
The same measure, in the same setting: in the case of TATGTTGAACTTGCTTTCCACA it was -1.04; in that of TATCTTTGATATGTTGAACTTG, -0.231; in that of TTGATATGTTGAACTTGCTTTC, -0.485.
In turn, TAATCGTTGCACCAGTAGTGGC displayed a sensor-assay potency score (higher = more potent) of -1.43.
With TTTGATATGTTGAACTTGCTTT, the sensor-assay potency score (higher = more potent) was determined as 0.0932.
The same measure, in the same setting: in the case of AACAGTGCAACCTCCATTCTAC it was -0.122; in that of ATAATCGTTGCACCAGTAGTGG, -0.825; in that of TTTAGGGCAAGAAAGCTGCTGA, -0.16.
Same read-out and setting: in the case of ATCTTTGATATGTTGAACTTGC it was -0.0692; in that of TTGCTTTCCACAAAAGCCAGGC, -0.197.

In a further experiment the target is LZTR1. The experiment is described as above. The following applies: shRNA.
As to TATTTGATCTTGTCGGTGTAGA, the sensor-assay potency score (higher = more potent) amounted to 0.13.
As for TTGGAGACCTTGGTGAACTGGT, the sensor-assay potency score (higher = more potent) came out at 0.248.
Same read-out and setting: for TTCATCTCCAGGTTCTGCTTGC the value was 0.0647; for AATACAAACATCTTGTCCCGGC, -0.355; for TAGGGTAACAGGAGAACTGGAA, 0.345.
TATGATGTCCAGCAGCAGCTGC: the sensor-assay potency score (higher = more potent) was -0.965.
In the case of TTAGGGTAACAGGAGAACTGGA, the sensor-assay potency score (higher = more potent) was -0.956.
With TAACAGGAGAACTGGAACCTGT, the sensor-assay potency score (higher = more potent) was -1.05.
Regarding TCATTGAGCATGGTCTTCCCAT, the sensor-assay potency score (higher = more potent) is -0.632.
The same measure, in the same setting: in the case of TTTCACATCGAACCGCAGGAGG it was -1.16; in that of TACTCGACACTGTCCGAGCAGC, -1.08.

Another experiment addresses MACROD1. The description is as above. The following applies: shRNA.
With AAGGATTTCGCCTCCTTCCAGT, the sensor-assay potency score (higher = more potent) is -0.552.
TTGAGCTGCTTGTCCTTTTTAT: the sensor-assay potency score (higher = more potent) was -0.992.
Regarding TTACAGCTCTGCAGGGTCCGGC, the sensor-assay potency score (higher = more potent) was -1.02.
AACACGCAGATGATCAGCCGGT showed a sensor-assay potency score (higher = more potent) of -0.183.
As to TTTCTCATTGAGCTGCTTGTCC, the sensor-assay potency score (higher = more potent) was -0.192.
Sequence TCCAGCTTGGTGATGTCGCTGC registered a sensor-assay potency score (higher = more potent) of -0.0855.
In the case of TTTCGCCTCCTTCCAGTCGGTG, the sensor-assay potency score (higher = more potent) is -1.53.
The same measure, in the same setting: in the case of TTCAGCCTGACAAAGTCCTTGC it was 0.08.
